# From PubChem BioAssay
# The full list was thinned out, with hits kept by preference.
# mHTT CaM bind = mHTT-calmodulin interaction abrogation. P42858. AlphaScreen His-mHTT/GST-CaM binding, luminescence. inhibition, % at 15 µM. 3.6% of 190,000 active. AID 1671202;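 further: 0% = both proteins with DMSO and 100% = one protein alone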
# Target sequence (P42858 whole entry, looked up, stated change not applied): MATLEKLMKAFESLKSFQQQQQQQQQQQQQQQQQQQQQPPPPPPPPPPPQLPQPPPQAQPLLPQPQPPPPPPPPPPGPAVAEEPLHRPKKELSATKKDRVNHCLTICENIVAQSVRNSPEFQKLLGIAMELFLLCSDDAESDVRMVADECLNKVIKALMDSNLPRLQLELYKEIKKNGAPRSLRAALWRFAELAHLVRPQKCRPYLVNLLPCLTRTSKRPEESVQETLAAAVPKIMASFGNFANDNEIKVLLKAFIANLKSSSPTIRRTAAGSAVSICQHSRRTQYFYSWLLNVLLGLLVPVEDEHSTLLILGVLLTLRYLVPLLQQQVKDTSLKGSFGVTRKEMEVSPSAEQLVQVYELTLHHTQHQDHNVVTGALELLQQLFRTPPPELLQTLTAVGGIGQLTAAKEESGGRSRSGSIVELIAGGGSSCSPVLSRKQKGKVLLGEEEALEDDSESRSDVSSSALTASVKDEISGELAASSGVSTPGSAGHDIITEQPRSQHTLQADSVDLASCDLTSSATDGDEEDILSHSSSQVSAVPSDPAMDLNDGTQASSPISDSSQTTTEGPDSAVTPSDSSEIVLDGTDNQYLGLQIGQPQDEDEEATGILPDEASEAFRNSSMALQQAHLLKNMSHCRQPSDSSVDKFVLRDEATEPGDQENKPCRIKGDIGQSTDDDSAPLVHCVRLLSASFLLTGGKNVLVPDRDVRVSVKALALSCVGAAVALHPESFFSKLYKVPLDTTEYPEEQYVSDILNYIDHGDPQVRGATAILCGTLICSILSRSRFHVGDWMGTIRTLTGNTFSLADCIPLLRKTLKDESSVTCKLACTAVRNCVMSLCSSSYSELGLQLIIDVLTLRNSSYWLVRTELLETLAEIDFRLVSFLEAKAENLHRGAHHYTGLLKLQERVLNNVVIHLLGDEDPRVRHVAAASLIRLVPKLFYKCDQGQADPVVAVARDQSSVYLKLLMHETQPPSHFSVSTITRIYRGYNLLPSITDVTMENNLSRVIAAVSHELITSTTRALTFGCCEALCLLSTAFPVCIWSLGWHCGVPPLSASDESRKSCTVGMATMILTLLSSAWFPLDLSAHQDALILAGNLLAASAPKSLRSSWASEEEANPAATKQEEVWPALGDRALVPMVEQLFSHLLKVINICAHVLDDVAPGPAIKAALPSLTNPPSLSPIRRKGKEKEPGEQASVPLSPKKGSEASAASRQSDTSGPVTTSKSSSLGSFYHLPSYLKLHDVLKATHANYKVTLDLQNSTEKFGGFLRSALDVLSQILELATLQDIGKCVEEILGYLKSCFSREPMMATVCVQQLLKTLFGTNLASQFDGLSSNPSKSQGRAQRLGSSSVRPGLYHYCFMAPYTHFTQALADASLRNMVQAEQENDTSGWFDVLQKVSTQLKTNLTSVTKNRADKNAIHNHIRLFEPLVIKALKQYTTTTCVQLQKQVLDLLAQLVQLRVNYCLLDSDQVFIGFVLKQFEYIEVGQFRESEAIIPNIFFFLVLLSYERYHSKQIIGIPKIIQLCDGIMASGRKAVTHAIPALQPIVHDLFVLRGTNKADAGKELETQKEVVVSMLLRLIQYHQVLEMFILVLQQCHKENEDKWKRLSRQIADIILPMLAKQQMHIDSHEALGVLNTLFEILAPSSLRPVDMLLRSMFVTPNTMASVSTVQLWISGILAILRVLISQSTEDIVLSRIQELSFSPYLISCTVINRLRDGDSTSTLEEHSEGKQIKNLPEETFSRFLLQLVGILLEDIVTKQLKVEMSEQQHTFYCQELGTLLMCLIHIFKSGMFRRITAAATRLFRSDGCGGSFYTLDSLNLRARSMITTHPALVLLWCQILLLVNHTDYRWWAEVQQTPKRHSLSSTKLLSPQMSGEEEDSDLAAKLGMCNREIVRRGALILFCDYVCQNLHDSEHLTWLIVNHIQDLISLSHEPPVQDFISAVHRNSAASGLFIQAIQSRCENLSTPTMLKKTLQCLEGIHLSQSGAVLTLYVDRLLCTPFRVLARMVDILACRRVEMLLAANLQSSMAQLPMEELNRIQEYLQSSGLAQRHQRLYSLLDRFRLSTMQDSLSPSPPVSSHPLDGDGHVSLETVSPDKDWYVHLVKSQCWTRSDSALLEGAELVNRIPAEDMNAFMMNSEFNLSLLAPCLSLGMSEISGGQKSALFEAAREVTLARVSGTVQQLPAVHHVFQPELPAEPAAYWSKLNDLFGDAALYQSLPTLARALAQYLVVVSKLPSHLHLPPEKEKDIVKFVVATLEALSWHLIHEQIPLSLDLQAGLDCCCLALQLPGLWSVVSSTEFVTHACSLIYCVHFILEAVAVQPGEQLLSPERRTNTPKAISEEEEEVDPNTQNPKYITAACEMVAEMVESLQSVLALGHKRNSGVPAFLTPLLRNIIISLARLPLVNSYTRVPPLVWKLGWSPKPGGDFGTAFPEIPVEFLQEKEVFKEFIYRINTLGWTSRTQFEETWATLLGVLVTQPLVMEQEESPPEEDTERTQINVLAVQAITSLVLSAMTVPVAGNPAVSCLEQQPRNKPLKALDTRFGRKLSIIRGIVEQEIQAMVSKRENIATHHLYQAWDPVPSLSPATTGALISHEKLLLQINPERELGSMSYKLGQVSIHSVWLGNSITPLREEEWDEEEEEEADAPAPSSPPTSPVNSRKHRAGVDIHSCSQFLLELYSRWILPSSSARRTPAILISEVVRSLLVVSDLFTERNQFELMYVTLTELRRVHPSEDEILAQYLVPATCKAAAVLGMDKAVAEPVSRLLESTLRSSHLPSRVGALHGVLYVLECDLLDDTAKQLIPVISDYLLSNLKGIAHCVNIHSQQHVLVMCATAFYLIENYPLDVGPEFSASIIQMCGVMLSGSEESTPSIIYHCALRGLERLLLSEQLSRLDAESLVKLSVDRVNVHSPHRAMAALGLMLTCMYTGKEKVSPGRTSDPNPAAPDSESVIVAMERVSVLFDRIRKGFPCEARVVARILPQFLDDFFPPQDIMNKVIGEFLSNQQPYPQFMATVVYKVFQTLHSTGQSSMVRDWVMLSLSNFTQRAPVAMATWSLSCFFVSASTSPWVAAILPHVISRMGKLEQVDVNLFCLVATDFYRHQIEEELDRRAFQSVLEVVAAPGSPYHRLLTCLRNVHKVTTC
# Pf apPOL block = Pf-apPOL DNA polymerase inhibition. 0.25% of 210,000 active. inhibition, % at 10 µM. Recombinant Pf-apPOL, molecular beacon fluorescence, 1.5 h
# The depositor's hits bear a star; · = no result shown; ! = not active in a repeat. No stated cut-off is given here; in the data, active means inhibition above about 50%; inactive means the rest.
SMILES,mHTT CaM bind,Pf apPOL block
COc1cc(OC)cc(C(=O)N2CCCC3(C2)Nc2ccccc2NC3=NC(C)(C)C)c1 (stereo unspecified),21,4
OC(COc1ccc(F)cc1)CN1CCN(c2cccc(Cl)c2)CC1 (stereo unspecified),81*,-2
O=C1C2C3C=CC(C2C(=O)N1Cc1ccccc1)C1C2C(=O)N(Cc4ccccc4)C(=O)C2C31 (stereo unspecified),-1,-2
CSc1cccc(NC(=O)c2ccc([N+](=O)[O-])cc2)c1,20,-7
CC(C)NC(=O)c1ccc(OCC2CCN(C(=O)c3ccccc3C(F)(F)F)CC2)cc1,16,-5
Cc1ccc(-c2nn(-c3cc(N4CCNCC4)ccc3[N+](=O)[O-])c(=O)c3ccccc23)cc1C,100*,0
O=C(c1ccc(Br)cc1)N1CCC(n2c(-c3ccco3)nc3cccnc32)C1 (stereo unspecified),84*,-3
CCn1c(C)c(CN2CCC(C(=O)NCc3ccc(OC)cc3)CC2)c2ccccc21,13,0
CCOC(=O)N1CCN(C(=O)c2cc(-c3ccco3)[nH]n2)CC1,-10,-6
Cc1ccc(N2CCN(C(=O)c3cccc4[nH]cc(CN5CCCC5)c34)CC2)cc1,78*,-4
Cc1ccc(-c2nc3ccccc3s2)cc1NC(=O)c1ccco1,0,-7
O=C(c1ccc(OCC2CCN(C(=O)c3ccc(F)cc3F)CC2)cc1)N1CCOCC1,5,0
COc1ccc(C(NC(C)=O)c2cc(Cl)c3cccnc3c2O)cc1 (stereo unspecified),100*,7
Nc1cccc2c1NC(c1ccc(Cl)cc1)C1CCCC21 (stereo unspecified),90*,-4
CC(C)CC(=O)N1CCc2c(c(COCc3ccc(Cl)cc3)nn2C)C1,63*,-6
COC(CNC1CCCc2c1[nH]c1ccc(C)cc21)OC (stereo unspecified),18,16
COc1cc(/C=C2\C(=O)ON=C2C)cc(Cl)c1OCc1cccc(F)c1,86*,0
COCOCCn1cc(CN2CCS(=O)(=O)N(Cc3ccc(-c4ccc(Cl)c(Cl)c4)cc3)C(C)C2=O)nn1 (stereo unspecified),99*,-6
CCC1=NS(=O)(=O)c2cccnc2N1c1ccc(F)c(C)c1,-7,0
O=C(NC1CC1)c1ccc(OCC2CCN(C(=O)c3ccccc3Cl)CC2)cc1,5,-3
CC(=O)Nc1cccc(N2CC(C(=O)Nc3cc(C)cc(C)c3)CC2=O)c1 (stereo unspecified),5,1
N#Cc1c(N)n(-c2cc(Cl)cc(Cl)c2)c2nc3ccccc3nc12,-2,8
O=C(O)c1ccc(N=Cc2nc(-c3ccc(Cl)cc3)oc2O)cc1,-1,-2
COc1ccc(Cl)cc1C(=O)N1CCc2c(nc3cc(-c4ccccc4)[nH]n3c2=O)C1,41,-6
Cc1sc2cc(C(=O)N3CCCN(C)CC3)[nH]c2c1CN1CCCCC1,-5,-3
SMILES,mHTT CaM bind,Pf apPOL block
O=C(c1c[nH]c2ccccc12)N1CCC2(CC1)NC(=O)N(Cc1cccc(Cl)c1)C2=O,100*,-1
CN(Cc1ccccc1)C(=O)c1ccc(N2CCNC(c3ccccc3)C2)nc1 (stereo unspecified),10,0
COc1ccc(CNC(=O)N2CCC3(CC2)OCCS3)cc1OC,-7,10
COCCCNC(=O)N1CCC(Nc2nccnc2OC)CC1,3,0
COc1cccc2cc(-c3cc(=O)oc4cc(OCC=C(C)C)ccc34)c(=O)oc12,7,-4
Cc1ccc(C2C3=C(Nc4ncnn42)c2ccccc2OC3c2cccc(F)c2)cc1 (stereo unspecified),53*,-7
O=C(Nc1ccccc1Cl)C12CC3CC(C1)CC(C(=O)Nc1ccccc1Cl)(C3)C2,1,-5
C=CCSc1nc2c(cnn2-c2ccc(Cl)cc2)c(=O)[nH]1,0,9
CCN(CC)c1cc(C)c2cc(NC(=O)c3ccncc3)ccc2n1,20,-2
CNc1ccc([N+](=O)[O-])cc1-n1cc2c(c1-c1ccccc1)c(=O)n(C)c(=O)n2C,15,65*
CC12c3ccccc3C(C)(c3ccccc31)C1C(=O)N(c3cccc([N+](=O)[O-])c3)C(=O)C12 (stereo unspecified),19,8
Cc1cccc(-c2noc(-c3cccnc3N3CCC(C(=O)N4CCCCCC4)CC3)n2)c1,-36,-2
CCc1ccc(CNC(=O)C2CCN(c3cncnc3N3CCN(C)CC3)CC2)cc1,21,-1
O=C(O)c1c[nH]c2ccc(S(=O)(=O)NCc3ccccn3)cc2c1=O,-3,0
O=C(Nc1ccc2c(c1)OCO2)C1CCN(c2cc(N3CCCC3)ncn2)CC1,61*,-6
Cc1ccc(N(CC(=O)N2CCN(c3ccccc3)CC2)S(C)(=O)=O)cc1,3,-1
COc1ccc(NS(=O)(=O)c2ccc(F)cc2)cc1OC,5,2
CC(C)(C)n1nc2c(c1-n1cccc1)CN(C(=O)c1ccc(=O)[nH]c1)C2,21,5
c1ccc2c3c([nH]c2c1)CCCCCC3,·,-7
O=[N+]([O-])C1=Cc2cc(Br)cc(Br)c2OC1c1ccc2c(c1)OCO2 (stereo unspecified),84*,-5
Cc1ccc2c(c1)NC(c1ccc([N+](=O)[O-])cc1)C1CC=CC21 (stereo unspecified),43,-6
COc1ccccc1CNc1ccc2c(c1)ncn2-c1ccccc1OC,62*,1
O=C(C1CCN(c2nnc(-c3ccccc3)o2)CC1)N1CCN(c2ccccn2)CC1,-3,-1
CCCCN1C(=O)CN(C2CCCCC2)C(=O)C1c1ccc(OC(C)C)c(OC)c1 (stereo unspecified),45,-6
O=C(c1cc2ccccc2[nH]1)N1CCC2(C1)NC(=O)N(Cc1ccc(F)cc1)C2=O (stereo unspecified),-2,-2
SMILES,mHTT CaM bind,Pf apPOL block
O=C(COc1ccc(F)cc1)N1CCN(C(=O)COc2ccc(F)cc2)CC1,-2,7
Cn1c(C2CCN(Cc3cccs3)C2)nc2cccnc21 (stereo unspecified),4,-3
Cc1cc(Br)ccc1N1CCC(C(=O)NC2CC2)C1=O (stereo unspecified),-6,-2
Brc1csc(CN2CCc3nc(Nc4ccccc4)ncc3C2)c1,0,1
COc1cccc(/C=C2/SC(=Nc3cc(C)cc(C)c3)NC2=O)c1O,52*,4
O=C(CSc1nc2ccccc2o1)NCCC12CC3CC(CC(C3)C1)C2,-9,2
Cc1ccc(C)n1-c1ccc(Cl)c(C(=O)NN)c1,36,9
COc1ccc(C2=N/C(=C\c3cc4ccccc4n3C(C)=O)C(=O)O2)cc1OC,3,-1
CC(=O)NS(=O)(=O)c1ccc(NC(=O)c2ccccc2I)cc1,0,-1
OC(COC12CC3CC(CC(C3)C1)C2)CN1CCN(c2ccccc2)CC1 (stereo unspecified),12,6
CCOC(=O)CCc1c(CC(=O)OCC)c[nH]c1C=NO,·,99*
COC(=O)C1CN(CCc2ccccc2)CCS(=O)(=O)N1Cc1ccc(C(F)(F)F)cc1 (stereo unspecified),77*,-1
COc1ccc(NC(=O)c2cccc(S(=O)(=O)N3CCCCC3)c2)c([N+](=O)[O-])c1,-1,-8
COc1ccc(OC)c(C2N(c3ccc(Cl)c(Cl)c3)C(=O)C3CCCN32)c1 (stereo unspecified),100*,-2
CN1CCN(c2ccc(C(=O)c3ccc(Br)cc3)cc2[N+](=O)[O-])CC1,57*,4
CC[N+]1(CC(O)COc2ccc(C(C)(C)CC(C)(C)C)cc2)CCCC1 (stereo unspecified),84*,-1
COc1ccc(-c2[nH]ncc2-c2cnc(C)s2)c(O)c1,7,-18
Cc1ccc2c(c1)C1C=CCC1C(c1ccccc1Cl)N2 (stereo unspecified),83*,-8
CCSc1nnc2c(n1)OC(c1cn[nH]c1-c1ccccc1)Nc1ccccc1-2 (stereo unspecified),7,-6
O=C(Nc1c[nH]c2ccccc12)N1CCN(c2cccc(C(F)(F)F)c2)CC1,59*,-5
CC1=NN(c2nc3ccccc3s2)C(=O)C1,94*,-7
CSc1cccc(NC(=O)C2CC(=O)N(c3ccc4c(c3)CCN4C(C)=O)C2)c1 (stereo unspecified),4,0
